Experimental data reported in PubChem BioAssay AID1159580 (chemical genetic matrix, 2015).
Hit rate of the full screen: of about 5,500 compounds, about 2,000 (36%) were called active. Another 18% or so got no clear call; they are omitted. Rule as the data show it: active = normalized growth mostly below about 0.91 (no sharp cut-off); inconclusive = no clear call, values can overlap the other calls; inactive = mostly above about 0.92. Some of the results follow.

Assay: chemical genetic growth profiling, strain panel (AID 1159580);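 also: tested at 20 µM; growth read once vehicle control cultures reached saturation at 30 °C; 1 = growth at the plate median or of vehicle wells; lower values mean less growth of the strain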
Conditions: S. cerevisiae deletion strains, growth OD
[1] = locus YDL101C, strain DUN1, active compounds read low
[2] = locus YHR030C, strain SLT2, active compounds read low

Measured: normalized growth

O=C1CSC(c2ccc(Cl)c(Cl)c2)N1c1ccc(F)cc1 (stereo not drawn)
inactive: locus YAL013W, strain DEP1, active compounds read low 0.988 | locus YBR229C, strain ROT2, active compounds read low 0.975 | [1] 0.964 | locus YDR150W, strain NUM1, active compounds read low 0.968 | locus YEL061C, strain CIN8, active compounds read low 0.988 | locus YGR078C, strain PAC10, active compounds read low 0.975 | [2] 0.95 | locus YHR087W, strain rtc3, active compounds read low 0.985 | locus YJR043C, strain POL32, active compounds read low 0.974 | locus YJR075W, strain HOC1, active compounds read low 0.939 | locus YKL190W, strain CNB1, active compounds read low 0.985 | locus YLR039C, strain RIC1, active compounds read low 0.994 | locus YLR058C, strain SHM2 (second series), active compounds read low 1 | locus YLR085C, strain ARP6, active compounds read low 0.942 | locus YLR262C, strain YPT6, active compounds read low 0.947 | locus YML094W, strain GIM5, active compounds read low 0.95 | locus YMR219W, strain ESC1, active compounds read low 0.994 | locus YMR263W, strain SAP30, active compounds read low 0.989 | locus YNL153C, strain GIM3, active compounds read low 0.962 | locus YNL298W, strain CLA4 (second series), active compounds read low 0.93 | locus YNL322C, strain KRE1, active compounds read low 0.988 | locus YNR030W, strain Alg12, active compounds read low 0.906 | locus YOL006C, strain TOP1, active compounds read low 0.889 | locus YPL055C, strain LGE1, active compounds read low 0.971 | locus YPL241C, strain CIN2, active compounds read low 0.977 | locus YPR135W, strain CTF4, active compounds read low 0.85
active: locus YDL134C, strain PPH21, active compounds read low 0.886

O=C1CSC(c2ccc(C(F)(F)F)cc2)N1c1ccc(C(F)(F)F)cc1 (stereo not drawn)
inactive: locus YAR019C, strain CDC15, active compounds read low 0.998 | locus YBL105C, strain PKC1, active compounds read low 1 | locus YBR135W, strain CKS1, active compounds read low 0.997 | locus YBR136W, strain MEC1, active compounds read low 1 | locus YBR160W, strain CDC28, active compounds read low 1 | locus YDL017W, strain CDC7, active compounds read low 1 | locus YDL028C, strain MPS1, active compounds read low 0.999 | [1] 1 | locus YDL108W, strain KIN28, active compounds read low 0.996 | locus YDL132W, strain cdc53, active compounds read low 0.997 | locus YDL214C, strain PRR2, active compounds read low 0.952 | locus YDR052C, strain DBF4, active compounds read low 1.01 | locus YDR054C, strain cdc34, active compounds read low 1 | locus YDR226W, strain ADK1, active compounds read low 1 | locus YDR477W, strain SNF1, active compounds read low 0.966 | locus YER123W, strain YCK3, active compounds read low 0.911 | locus YER133W, strain GLC7, active compounds read low 0.968 | locus YFL009W, strain cdc4, active compounds read low 1 | locus YFL029C, strain CAK1, active compounds read low 0.986 | locus YFR003C, strain YPI1, active compounds read low 0.994 | locus YFR019W, strain FAB1, active compounds read low 0.95 | locus YFR028C, strain CDC14, active compounds read low 0.993 | locus YGR040W, strain KSS1, active compounds read low 0.962 | locus YGR052W, strain FMP48, active compounds read low 0.972 | locus YGR092W, strain DBF2, active compounds read low 0.979 | [2] 0.878 | locus YHR079C, strain IRE1, active compounds read low 0.897 | locus YHR082C, strain KSP1, active compounds read low 0.936 | locus YHR205W, strain SCH9, active compounds read low 0.885 | locus YIL147C, strain SLN1, active compounds read low 1 | locus YJL095W, strain BCK1, active compounds read low 0.933 | locus YJL128C, strain PBS2, active compounds read low 0.939 | locus YJL157C, strain FAR1, active compounds read low 0.976 | locus YJR016C, strain ILV3, active compounds read low 1 | locus YJR066W, strain TOR1 (second series), active compounds read low 0.951 | locus YJR066W, strain TOR1, active compounds read low 0.936 | locus YKL048C, strain ELM1, active compounds read low 0.968 | locus YKL067W, strain YNK1, active compounds read low 0.946 | locus YKL101W, strain HSL1, active compounds read low 0.923 | locus YKL193C, strain SDS22, active compounds read low 1 | locus YKL203C, strain TOR2, active compounds read low 1.02 | locus YLR133W, strain CKI1, active compounds read low 0.949 | locus YLR403W, strain SFP1, active compounds read low 0.949 | locus YML070W, strain DAK1, active compounds read low 0.924 | locus YMR001C, strain CDC5, active compounds read low 1 | locus YMR205C, strain PFK2 (second series), active compounds read low 0.942 | locus YMR277W, strain FCP1, active compounds read low 0.999 | locus YNL006W, strain LST8, active compounds read low 1 | locus YNL020C, strain ARK1, active compounds read low 0.957 | locus YNL161W, strain CBK1, active compounds read low 1.01 | locus YNL183C, strain NPR1, active compounds read low 0.898 | locus YNL207W, strain RIO2, active compounds read low 0.995 | locus YNL222W, strain SSU72, active compounds read low 1 | locus YNL307C, strain MCK1 (second series), active compounds read low 0.941 | locus YOL078W, strain AVO1, active compounds read low 1.01 | locus YOL136C, strain PFK27, active compounds read low 0.937 | locus YOR061W, strain CKA2, active compounds read low 0.943 | locus YOR119C, strain RIO1, active compounds read low 1.03 | locus YOR231W, strain MKK1, active compounds read low 0.914 | locus YOR329C, strain SCD5, active compounds read low 1 | locus YPL031C, strain PHO85, active compounds read low 0.97 | locus YPL153C, strain RAD53, active compounds read low 0.96 | locus YPL204W, strain HRR25, active compounds read low 0.959 | locus YPL209C, strain IPL1, active compounds read low 1.01 | locus YPL256C, strain CLN2, active compounds read low 0.871 | locus YPR025C, strain CCL1, active compounds read low 0.998 | locus YPR106W, strain ISR1, active compounds read low 0.988 | locus YPR111W, strain DBF20, active compounds read low 0.979 | strain NNK1, active compounds read low 0.98 | strain TSCII, active compounds read low 0.999
active: locus YLR113W, strain HOG1, active compounds read low 0.829
